Data from PubChem BioAssay (EPA / NIEHS).
“And” between values parts separate entries of the source, which are not always exact repeats. Equal entries are not always repeated. Results filed as inconclusive are left out. Some structures have more than one record in an assay (separate samples or runs), and their calls can disagree. The source made the active and inactive calls. The calls were made as follows, unless noted: active = hit-call score of the fitted dose curve at least 0.9, where 1 is the maximum; inactive = score below 0.9.

Tests used:
[1] = biological target: Nuclear respiratory factor 1 (Homo sapiens) (UniProt Q16656); assay: ATG_NRF1_CIS: Attagene CIS-FACTORIAL HepG2 Assay for human Nuclear Respiratory Factor 1 (NRF1) Orphan Gene (AID 2282987); details: HepG2 NRF1 cis-element reporter, Attagene multiplex; actives raise or lower the signal
In short: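 Endogenous NRF1-driven reporter transcription in transfected HepG2 cells after 24 h treatment. Readout: RT-PCR products, 6-FAM labelled and resolved by capillary electrophoresis; changes fitted both directions relative to DMSO.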

[2] = ATG_NFI_CIS: Attagene CIS-FACTORIAL HepG2 Assay for human Nuclear Factor I (NFI) (AID 2282989); details: HepG2 cis-regulatory reporter, NFI response element transcription; actives raise or lower the signal
In short: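 Reporter transcription driven by endogenous transcription factors in HepG2 cells; 24 h treatment. Quantitation by labelled RT-PCR fragments on capillary electrophoresis, gain- or loss-of-signal relative to DMSO.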

[3] = biological target: Myc proto-oncogene protein (Homo sapiens) (UniProt P01106); assay: ATG_Myc_CIS: Attagene CIS-FACTORIAL HepG2 Assay for human Myelocytomatosis (Myc) Proto-Oncogene Transcription Factor (AID 2282990); details: HepG2, Attagene cis-reporter transcription factor activity; actives raise or lower the signal
In short: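 Multiplexed cis-reporter transcription in HepG2 cells after 24 h chemical treatment. Reporter mRNA measured by RT-PCR and capillary electrophoresis fluorescence; activity fitted bidirectionally against DMSO control.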

[4] = ATG_NF_kB_CIS: Attagene CIS-FACTORIAL HepG2 Assay for human Nuclear Factor Kappa B (NF-kB) (AID 2282991); details: HepG2 Attagene cis-factorial NF-kB reporter mRNA; actives raise or lower the signal
In short: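 Readout is reporter transcript level, gain or loss versus DMSO, measured 24 h post-dose via RT-PCR, fluorescent labelling and capillary electrophoresis. Human HepG2 liver cells carried transiently transfected CIS reporter constructs reflecting endogenous factors.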

[5] = ATG_NRF2_ARE_CIS: Attagene CIS-FACTORIAL HepG2 Assay for human Nuclear Factor Erythroid 2 Related Factor 2 (NFR2) response to Antioxidant Response Elements (ARE) (AID 2282992); details: HepG2 Attagene ARE/NRF2 reporter, transcription factor activity; actives raise or lower the signal
In short: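 HepG2 cells transiently transfected with multiplexed cis-element reporter constructs, 24 h after chemical dosing; reporter mRNA quantified by RT-PCR, fluorescent primer extension, HpaI digestion and capillary electrophoresis. Bidirectional fit relative to DMSO.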

[6] = ATG_Oct_MLP_CIS: Attagene CIS-FACTORIAL HepG2 Assay for human Octamer-Binding Transcription Factor (Oct) (AID 2282993); details: HepG2 Attagene cis-factorial Oct reporter, mRNA; actives raise or lower the signal
In short: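 Transfected HepG2 cells, 24 h treatment. Reporter mRNA quantified by RT-PCR–capillary electrophoresis; bidirectional fitting against DMSO.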

[7] = biological target: Cellular tumor antigen p53 (Homo sapiens) (UniProt P04637); assay: ATG_p53_CIS: Attagene CIS-FACTORIAL HepG2 Assay for human p53 Transcription Factor (AID 2282994); details: HepG2 p53 cis-element reporter, Attagene mRNA; actives raise or lower the signal
In short: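 HepG2 cells transiently transfected with cis-regulated multiple reporter transcription units, dosed 24 h. Reporter mRNA measured by RT-PCR, 6-FAM primer extension, HpaI digestion and capillary electrophoresis; bidirectional fit relative to DMSO.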

[8] = BSK_3C_TissueFactor: BioMAP Diversity Plus: 3C Assay for Tissue Factor Biomarker Activity (AID 2282997); details: BioMAP 3C HUVEC, tissue factor biomarker readout; actives raise or lower the signal
In short: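 Primary human umbilical vein endothelial cells in the 3C system were exposed to test chemical for 24 h, then Tissue Factor measured by ELISA. Activity was fitted bidirectionally against DMSO as negative control and baseline.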

[9] = BSK_3C_uPAR: BioMAP Diversity Plus: 3C Assay for Urokinase-type plasminogen activator receptor (uPAR) Biomarker Activity (AID 2282998); details: BioMAP 3C HUVEC, uPAR biomarker ELISA; actives raise or lower the signal
In short: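 Readout: ELISA for surface uPAR. System: human umbilical vein endothelial primary cells, 24 h after chemical exposure. Analysis: bidirectional fit, DMSO baseline.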

[10] = BSK_3C_VCAM1: BioMAP Diversity Plus: 3C Assay for Vascular cell adhesion molecule 1 (VCAM1) Biomarker Activity (AID 2282999); details: BioMAP 3C HUVEC, VCAM1 ELISA, cytokine-stimulated; actives raise or lower the signal
In short: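 Human umbilical vein endothelial cells were dosed with compound for 24 h, after which cell-surface VCAM-1 was quantified by ELISA. Bidirectional curve fitting used DMSO as negative control and activity baseline.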

[11] = BSK_4H_Eotaxin3: BioMAP Diversity Plus: 4H Assay for Eotaxin 3 Biomarker Activity (AID 2283000); details: primary human endothelial cells (HUVEC); actives raise or lower the signal
In short: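 HUVEC, 24 h post-dose, ELISA for Eotaxin-3/CCL26. Gain or loss of signal fitted bidirectionally vs DMSO baseline.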

[12] = biological target: human Peroxisome Proliferator-activated Receptor alpha (PPARa), PPARA (gene 5465) (UniProt Q07869); assay: ATG_PPARa_TRANS: Attagene TRANS-FACTORIAL HepG2 Assay for human Peroxisome Proliferator-activated Receptor alpha (PPARa) (AID 2283001; active = hit-call score of the fitted dose curve at least 0.9, where 1 is the maximum;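 as to AC50: potency for gain of reporter signal over DMSO so agonist or activator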)
In short: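 Gain-of-signal endpoint: reporter mRNA induction relative to DMSO, detected by fluorescent RT-PCR and capillary electrophoresis. HepG2 cells transiently carried GAL4-UAS-driven reporter units plus NR-Gal4 fusion; exposure lasted 24 h.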

[13] = BSK_3C_Proliferation: Cell Proliferation Assessment in the BioMAP Diversity Plus: 3C Assay (AID 2283006); details: primary human endothelial cells (HUVEC);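 as to AC50: potency may reflect either rise or fall in cell number versus DMSO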
In short: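 Read-out is total protein by SRB absorbance at 560 nm, taken as a proxy for relative cell number. Primary human umbilical vein endothelium cultured below confluence was dosed for 48 h, TCA-fixed and SRB-stained; curves were fitted bidirectionally versus DMSO.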

[14] = biological target: Nuclear receptor subfamily 1 group I member 2 (Homo sapiens) (UniProt O75469); assay: ATG_PXR_TRANS: Attagene TRANS-FACTORIAL HepG2 Assay for human Pregnane X Receptor (PXR) (AID 2283008; active = hit-call score of the fitted dose curve at least 0.9, where 1 is the maximum)
In short: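 HepG2 cells transiently transfected with GAL4-UAS reporter units and PXR-Gal4 chimera, exposed 24 h. Reporter mRNA quantified by RT-PCR, fluorescent labelling, HpaI digestion and capillary electrophoresis; gain of signal vs DMSO.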

[15] = biological target: Peroxisome proliferator-activated receptor gamma (Homo sapiens) (UniProt P37231); assay: ATG_PPARg_TRANS: Attagene TRANS-FACTORIAL HepG2 Assay for human Peroxisome Proliferator-activated Receptor-gamma (PPARg) (AID 2283007; active = hit-call score of the fitted dose curve at least 0.9, where 1 is the maximum)
In short: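 After 24 h of chemical exposure, transfected HepG2 cells carrying PPARγ-Gal4 chimera reporter constructs are lysed for RNA. Reporter transcripts are measured by RT-PCR and capillary electrophoresis with fluorescent labelling, and gain of signal is fitted versus DMSO.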

[16] = biological target: human Peroxisome Proliferator-activated Receptor delta (PPARd), PPARD (gene 5467) (UniProt Q03181); assay: ATG_PPARd_TRANS: Attagene TRANS-FACTORIAL HepG2 Assay for human Peroxisome Proliferator-activated Receptor delta (PPARd) (AID 2283002; active = hit-call score of the fitted dose curve at least 0.9, where 1 is the maximum)
In short: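 Multiplexed trans-activation format: HepG2 liver cells expressing exogenous NR-Gal4 chimeras and GAL4-UAS reporters were exposed for 24 h. Reporter mRNA was detected by RT-PCR with capillary electrophoresis fluorescence; activity fitted as gain of signal relative to DMSO.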

[17] = read-out: Intercellular Adhesion Molecule 1 (ICAM1), ICAM1 (gene 3383); assay: BSK_3C_ICAM1: BioMAP Diversity Plus: 3C Assay for Intercellular Adhesion Molecule 1 (ICAM1) Biomarker Activity (AID 2283003); details: primary human endothelial cells (HUVEC); actives raise or lower the signal
In short: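 ICAM-1 levels measured by ELISA after HUVEC cultures in the 3C system had been dosed for 24 h. Gain or loss of signal relative to DMSO was fitted in both directions.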

[18] = biological target: Retinoic acid receptor alpha (Homo sapiens) (UniProt P10276); assay: ATG_RARa_TRANS: Attagene TRANS-FACTORIAL HepG2 Assay for human Retinoic Acid Receptor alpha (RARa) (AID 2283005; active = hit-call score of the fitted dose curve at least 0.9, where 1 is the maximum)
In short: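 HepG2 cells transiently transfected with multiple reporter units expressing chimeric RARα-GAL4 fusion, with GAL4-UAS-driven reporters. After 24 h compound exposure, reporter mRNA induction quantified by RT-PCR and capillary electrophoresis with fluorescent labeling; gain-of-signal fitted relative to DMSO control.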

[19] = biological target: human Retinoic Acid Receptor beta (RARb), RARB (gene 5915) (UniProt P10826); assay: ATG_RARb_TRANS: Attagene TRANS-FACTORIAL HepG2 Assay for human Retinoic Acid Receptor beta (AID 2283004; active = hit-call score of the fitted dose curve at least 0.9, where 1 is the maximum)
In short: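 HepG2 cells transiently transfected with multiplexed GAL4-UAS reporter units expressing chimeric NR–Gal4 fusions; 24 h compound exposure. Reporter mRNA quantified by RT-PCR, 6-FAM labelling, HpaI digestion and capillary electrophoresis; gain-of-signal fitted against DMSO baseline.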

Measured: AC50

Chain of Nuclear receptor subfamily 1 group I member 2 (Homo sapiens) (O75469 whole entry, looked up, the tested form may be a part): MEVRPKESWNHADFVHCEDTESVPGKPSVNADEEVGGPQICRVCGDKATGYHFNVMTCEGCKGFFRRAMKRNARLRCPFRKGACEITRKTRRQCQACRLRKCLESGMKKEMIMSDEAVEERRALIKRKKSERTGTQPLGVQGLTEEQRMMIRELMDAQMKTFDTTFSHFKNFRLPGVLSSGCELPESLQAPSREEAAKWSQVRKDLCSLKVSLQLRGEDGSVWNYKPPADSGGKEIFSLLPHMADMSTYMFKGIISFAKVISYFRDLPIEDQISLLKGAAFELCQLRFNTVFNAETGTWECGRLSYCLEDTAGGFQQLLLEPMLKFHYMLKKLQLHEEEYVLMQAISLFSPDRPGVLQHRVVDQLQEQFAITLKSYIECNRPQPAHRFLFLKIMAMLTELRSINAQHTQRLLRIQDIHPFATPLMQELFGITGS
Chain of Peroxisome proliferator-activated receptor gamma (Homo sapiens) (P37231 whole entry, looked up, the tested form may be a part): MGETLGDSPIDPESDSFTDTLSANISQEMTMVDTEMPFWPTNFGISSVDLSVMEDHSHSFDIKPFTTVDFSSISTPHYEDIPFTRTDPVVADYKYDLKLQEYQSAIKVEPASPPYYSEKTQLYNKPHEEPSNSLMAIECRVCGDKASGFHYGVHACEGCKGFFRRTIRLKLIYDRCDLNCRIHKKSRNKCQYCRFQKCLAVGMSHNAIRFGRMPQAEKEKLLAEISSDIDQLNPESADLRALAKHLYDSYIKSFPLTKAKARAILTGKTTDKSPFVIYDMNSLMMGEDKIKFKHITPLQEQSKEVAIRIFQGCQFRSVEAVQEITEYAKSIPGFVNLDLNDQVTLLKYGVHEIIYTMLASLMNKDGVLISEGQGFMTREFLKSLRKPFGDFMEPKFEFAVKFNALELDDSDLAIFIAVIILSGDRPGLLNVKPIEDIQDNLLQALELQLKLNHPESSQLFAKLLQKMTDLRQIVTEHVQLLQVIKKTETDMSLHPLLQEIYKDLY
Chain of Myc proto-oncogene protein (Homo sapiens) (P01106 whole entry, looked up): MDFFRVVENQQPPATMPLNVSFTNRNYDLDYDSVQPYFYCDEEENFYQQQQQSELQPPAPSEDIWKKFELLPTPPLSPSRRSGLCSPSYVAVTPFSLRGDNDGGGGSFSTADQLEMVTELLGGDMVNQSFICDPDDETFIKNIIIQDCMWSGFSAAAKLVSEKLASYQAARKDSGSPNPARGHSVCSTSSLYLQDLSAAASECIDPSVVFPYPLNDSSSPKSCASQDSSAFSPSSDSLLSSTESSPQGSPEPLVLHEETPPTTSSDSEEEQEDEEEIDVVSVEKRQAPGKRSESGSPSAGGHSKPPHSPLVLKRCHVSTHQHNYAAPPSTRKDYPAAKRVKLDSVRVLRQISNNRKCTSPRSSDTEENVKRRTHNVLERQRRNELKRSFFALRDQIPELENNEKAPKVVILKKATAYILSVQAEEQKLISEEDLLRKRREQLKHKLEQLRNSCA
Chain of human Peroxisome Proliferator-activated Receptor delta (PPARd), PPARD (gene 5467) (Q03181 whole entry, looked up, the tested form may be a part): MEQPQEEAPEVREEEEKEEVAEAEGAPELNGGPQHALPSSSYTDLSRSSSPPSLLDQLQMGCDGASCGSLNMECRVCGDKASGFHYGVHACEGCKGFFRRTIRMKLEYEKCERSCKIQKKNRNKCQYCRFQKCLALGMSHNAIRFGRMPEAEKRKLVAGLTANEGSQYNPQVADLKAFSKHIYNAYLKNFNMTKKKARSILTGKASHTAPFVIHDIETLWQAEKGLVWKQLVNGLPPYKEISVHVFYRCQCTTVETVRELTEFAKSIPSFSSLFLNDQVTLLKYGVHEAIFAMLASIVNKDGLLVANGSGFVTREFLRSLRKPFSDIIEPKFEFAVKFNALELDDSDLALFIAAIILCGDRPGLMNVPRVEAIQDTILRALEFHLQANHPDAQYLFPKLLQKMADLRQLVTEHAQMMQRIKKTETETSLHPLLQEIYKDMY
Chain of human Retinoic Acid Receptor beta (RARb), RARB (gene 5915) (P10826 whole entry, looked up, the tested form may be a part): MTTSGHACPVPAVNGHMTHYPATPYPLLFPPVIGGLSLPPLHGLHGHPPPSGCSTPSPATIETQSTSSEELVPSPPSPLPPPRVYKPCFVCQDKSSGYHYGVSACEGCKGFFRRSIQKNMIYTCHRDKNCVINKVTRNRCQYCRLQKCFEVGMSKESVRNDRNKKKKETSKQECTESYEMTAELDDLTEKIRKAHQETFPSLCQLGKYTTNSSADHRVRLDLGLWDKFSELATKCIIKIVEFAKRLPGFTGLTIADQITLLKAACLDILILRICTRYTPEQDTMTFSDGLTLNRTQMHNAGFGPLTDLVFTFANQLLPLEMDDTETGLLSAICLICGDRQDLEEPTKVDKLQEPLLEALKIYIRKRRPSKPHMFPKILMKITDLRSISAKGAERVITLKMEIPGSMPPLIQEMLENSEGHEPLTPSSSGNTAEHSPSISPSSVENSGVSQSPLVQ
Chain of Retinoic acid receptor alpha (Homo sapiens) (P10276 whole entry, looked up, the tested form may be a part): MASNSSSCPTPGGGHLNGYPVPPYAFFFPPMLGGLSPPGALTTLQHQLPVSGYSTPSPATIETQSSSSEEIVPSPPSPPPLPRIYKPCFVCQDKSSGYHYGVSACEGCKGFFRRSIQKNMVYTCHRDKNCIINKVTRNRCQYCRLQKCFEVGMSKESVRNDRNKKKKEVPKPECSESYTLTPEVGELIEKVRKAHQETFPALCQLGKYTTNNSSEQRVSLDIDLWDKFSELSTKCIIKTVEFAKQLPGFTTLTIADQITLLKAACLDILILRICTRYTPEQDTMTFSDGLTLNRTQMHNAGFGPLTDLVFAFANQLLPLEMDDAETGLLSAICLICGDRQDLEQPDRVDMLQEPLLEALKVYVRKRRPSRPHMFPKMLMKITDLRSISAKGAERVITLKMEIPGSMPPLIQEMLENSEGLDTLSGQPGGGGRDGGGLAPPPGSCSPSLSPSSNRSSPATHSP
Chain of human Peroxisome Proliferator-activated Receptor alpha (PPARa), PPARA (gene 5465) (Q07869 whole entry, looked up, the tested form may be a part): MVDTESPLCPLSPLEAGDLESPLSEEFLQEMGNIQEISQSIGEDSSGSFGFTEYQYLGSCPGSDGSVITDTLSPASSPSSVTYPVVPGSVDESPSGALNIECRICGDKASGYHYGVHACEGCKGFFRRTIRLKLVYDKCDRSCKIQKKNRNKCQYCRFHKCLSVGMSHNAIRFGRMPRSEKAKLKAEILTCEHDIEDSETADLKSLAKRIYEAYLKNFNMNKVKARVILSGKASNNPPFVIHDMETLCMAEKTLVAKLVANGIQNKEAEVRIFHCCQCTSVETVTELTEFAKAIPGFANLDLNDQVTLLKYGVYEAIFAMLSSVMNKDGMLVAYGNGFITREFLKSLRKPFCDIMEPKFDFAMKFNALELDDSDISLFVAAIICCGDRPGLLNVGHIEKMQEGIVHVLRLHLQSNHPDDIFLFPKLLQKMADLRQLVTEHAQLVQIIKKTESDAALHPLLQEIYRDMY
Chain of Cellular tumor antigen p53 (Homo sapiens) (P04637 whole entry, looked up): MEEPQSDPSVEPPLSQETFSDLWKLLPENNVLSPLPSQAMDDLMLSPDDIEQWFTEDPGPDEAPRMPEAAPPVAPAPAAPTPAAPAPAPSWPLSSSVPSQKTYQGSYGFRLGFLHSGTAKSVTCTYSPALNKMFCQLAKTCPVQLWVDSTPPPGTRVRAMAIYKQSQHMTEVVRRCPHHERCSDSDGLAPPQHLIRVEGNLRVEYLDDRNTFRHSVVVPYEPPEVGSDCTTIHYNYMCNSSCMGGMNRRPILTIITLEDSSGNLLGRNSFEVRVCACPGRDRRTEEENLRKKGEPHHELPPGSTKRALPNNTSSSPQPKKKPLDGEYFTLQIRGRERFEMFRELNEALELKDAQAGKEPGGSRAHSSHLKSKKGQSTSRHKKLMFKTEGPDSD
Chain of Nuclear respiratory factor 1 (Homo sapiens) (Q16656 whole entry, looked up): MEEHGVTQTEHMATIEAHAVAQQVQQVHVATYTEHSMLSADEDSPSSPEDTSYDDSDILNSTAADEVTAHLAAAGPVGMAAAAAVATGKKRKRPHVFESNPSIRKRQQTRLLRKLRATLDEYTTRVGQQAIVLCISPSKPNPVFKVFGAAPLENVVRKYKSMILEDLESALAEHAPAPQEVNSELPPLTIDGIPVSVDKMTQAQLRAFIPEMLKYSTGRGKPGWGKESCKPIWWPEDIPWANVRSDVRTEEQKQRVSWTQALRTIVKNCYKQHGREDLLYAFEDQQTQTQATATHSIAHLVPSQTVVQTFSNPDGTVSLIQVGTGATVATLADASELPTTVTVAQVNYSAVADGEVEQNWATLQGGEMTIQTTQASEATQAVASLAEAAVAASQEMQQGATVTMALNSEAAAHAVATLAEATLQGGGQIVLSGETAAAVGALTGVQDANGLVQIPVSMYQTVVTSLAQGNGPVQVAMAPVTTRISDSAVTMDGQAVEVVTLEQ

CS(C)(=O)=O
inactive: [1] | [2] | [3] | [4] | [6] | [7] | [8] | [9] | [10] | [11] | [12] | [13] | [14]
active: [5] 27.5 µM

CC(Cc1ccc(O)c(O)c1)C(C)Cc1ccc(O)c(O)c1 (centres undefined)
inactive: [1] | [3] | [7]
active: [2] 19 µM | [4] 55.3 µM | [5] 22.8 µM | [6] 20.6 µM | [15] 19.3 µM | [14] 6.87 µM

FC(F)(Br)C(F)(F)C(F)(F)C(F)(F)C(F)(F)C(F)(F)Br
inactive: [1] | [2] | [3] | [4] | [5] | [6] | [7] | [8] | [9] | [10] | [11] | [16] | [13] | [15] | [14]

CCCCOCCOCCOC(=O)CCCCC(=O)OCCOCCOCCCC
inactive: [1] | [2] | [3] | [4] | [5] | [6] | [8] | [9] | [10] | [11] | [16] | [17] | [18] | [13] | [14]
active: [12] 37.7 µM

c1ccc(B(c2ccccc2)c2ccccc2)cc1
active: [2] 26.7 µM | [5] 33.9 µM | [6] 43.3 µM | [14] 4.69 µM
inactive: [1] | [3] | [4] | [7] | [16]

FC(F)(F)C(F)(F)C(F)(F)C(F)(F)C(F)(F)CCI
inactive: [1] | [2] | [3] | [4] | [6] | [7] | [8] | [9] | [10] | [11] | [16] | [19] | [13] | [14]
active: [5] 88.9 µM | [13] 30 µM | [15] 73 µM

FC(F)(F)C(F)(F)C(F)(F)N(C(F)(F)C(F)(F)C(F)(F)F)C(F)(F)C(F)(F)C(F)(F)F
inactive: [1] | [2] | [3] | [4] | [5] | [6] | [7] | [8] | [9] | [10] | [11] | [16] | [17] | [19] | [18] | [13]

O=C(CC(=O)C(F)(F)C(F)(F)F)C(F)(F)F
active: [4] 150 µM | [5] 94.6 µM and 109 µM | [7] 112 µM
inactive: [1] | [3] | [4] | [6] | [7] | [8] | [9] | [10] | [11] | [12] | [16] | [13] | [14]

CCc1ccc(C(c2ccc(CC)cc2)C(Cl)Cl)cc1
active: [5] 56.5 µM | [9] 12.2 µM | [10] 27.4 µM | [11] 14.1 µM | [13] 13.1 µM | [14] 3.55 µM
inactive: [1] | [2] | [3] | [6] | [7] | [8] | [16] | [15]

Cc1cc(C)cc(O)c1
inactive: [1] | [2] | [3] | [5] | [6] | [7] | [12] | [19] | [18] | [14]

Nc1ccc(S(=O)(=O)Nc2nccs2)cc1
inactive: [1] | [2] | [3] | [4] | [5] | [6] | [7] | [12] | [16] | [14]

CCCCC(CC)COP(=O)(O)OCC(CC)CCCC (centres undefined)
active: [5] 26.6 µM | [12] 16.5 µM | [13] 36 µM | [14] 15.4 µM
inactive: [1] | [2] | [3] | [6] | [8] | [9] | [10] | [11]

C1COCCN1
inactive: [1] | [2] | [3] | [5] | [6] | [7] | [12] | [16] | [19] | [18] | [14]

COC(OC(C)=O)c1ccccc1 (centres undefined)
inactive: [1] | [2] | [3] | [4] | [5] | [6] | [7] | [16] | [14]

CC(C)OC(=O)c1ccccc1C(=O)OC(C)C
inactive: [1] | [2] | [3] | [4] | [5] | [6] | [19] | [18]
active: [15] 100 µM | [14] 5.74 µM

O=C(O)C(F)(F)C(F)(F)C(F)(F)C(F)(F)C(F)(F)C(F)(F)C(F)(F)C(F)(F)C(F)(F)C(F)F
active: [5] 26.3 µM | [10] 45.2 µM | [11] 29.1 µM | [12] 19.4 µM | [13] 56.7 µM and 47 µM | [14] 64.5 µM
inactive: [1] | [3] | [4] | [6] | [7] | [8] | [9] | [10] | [11] | [19]

FC(F)(F)C(F)(F)C(F)(F)CI
inactive: [1] | [2] | [3] | [4] | [5] | [6] | [7] | [8] | [9] | [10] | [11] | [19] | [18] | [13] | [14]
